HEK293 tox: Cytotoxic Profiling in HEK 293 Cell Line of Diverse Libraries Using Quantitative High-Throughput Screening; HEK 293 viability, ATP luminescence (CellTiter-Glo), 48-72 h; Potency, µM (series often up to 115 µM), hits mostly inhibitors; hit rate 6.6% among 94,000; AID 1345083, 2018; note: nearly all actives have a fitted effect of over 60% in size
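250 HEK 293 cells/well; compound by pintool; incubated 48 or 72 hr at 37 degree Celsius; CellTiter-Glo added, 10 min RT, luminescence imaged.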
FLuc inh: Firefly luciferase inhibition profiling of diverse chemical library using quantitative high-throughput screening; Potency, µM (top dose mostly 115 µM), actives largely listed as inhibitors; hit rate 2.5% among 76,000; Luciferin 4-monooxygenase (Photinus pyralis), P08659; purified P. pyralis luciferase, luminescence, biochemical; note: nearly all actives have a fitted effect of over 65% in size
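Inhibitors were tested against purified firefly luciferase in a biochemical, low-substrate format (both substrates at 10uM) and luminescence measured with a CCD imager.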
hNpr1 antagonist: Natriuretic polypeptide receptor (hNpr1) antagonism - Primary qHTS. Atrial natriuretic peptide receptor 1 (Homo sapiens), P16066. HEK293 hNpr1 GloSensor cGMP, ANP-stimulated luminescence. Potency, µM (highest dose often 46.3 µM), most hits filed as inhibitors. hit rate 1.6% among 76,000; calls by dose curve; note: nearly all actives have a fitted effect of over 60% in size
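Compound pre-incubated 30 min at room temperature on GloSensor-loaded HEK293 cells stably carrying hNpr1 and the pGS-40F cGMP biosensor. Stimulation uses hNppA at 0.1 nM final; luminescence is taken at baseline and 20 min post-agonist.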
GPT2 inh: Primary qHTS assay for inhibitors of Glutamate pyruvate transaminase 2 (GPT2). Alanine aminotransferase 2 (Homo sapiens), Q8TD30. Recombinant GPT2, coupled pyruvate oxidase/HRP Amplex Red fluorescence. Potency, µM (doses to about 57.7 µM), most hits filed as inhibitors. hit rate 0.25% among 100,000. AID 1671188, 2021; note: nearly all actives have a fitted effect of over 60% in size
Target sequence (Q8TD30 whole entry, looked up): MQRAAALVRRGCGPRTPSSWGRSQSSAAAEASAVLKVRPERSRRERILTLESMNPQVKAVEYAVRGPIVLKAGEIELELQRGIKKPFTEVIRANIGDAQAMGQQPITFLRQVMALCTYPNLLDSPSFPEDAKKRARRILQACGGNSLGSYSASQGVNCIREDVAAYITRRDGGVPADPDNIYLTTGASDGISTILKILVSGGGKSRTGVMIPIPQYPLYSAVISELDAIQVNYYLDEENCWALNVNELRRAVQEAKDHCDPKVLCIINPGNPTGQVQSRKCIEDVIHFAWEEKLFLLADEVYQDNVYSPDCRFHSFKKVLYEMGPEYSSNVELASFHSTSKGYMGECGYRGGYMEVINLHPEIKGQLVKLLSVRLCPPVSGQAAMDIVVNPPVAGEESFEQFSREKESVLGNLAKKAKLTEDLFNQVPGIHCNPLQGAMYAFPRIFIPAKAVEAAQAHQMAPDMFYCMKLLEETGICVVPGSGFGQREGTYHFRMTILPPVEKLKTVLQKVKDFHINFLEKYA
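GPT2 10ng/uL, a-KG 250uM, L-Ala 2mM, HEPES pH7.5 + 0.0001% Tween; 30 min RT. Then Amplex mix (PO/HRP/ThPP), 30 min RT dark, fluorescence. AOA 50uM used as positive control.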
3T3 cytotox: Cytotoxic Profiling in NIH 3T3 Cell Line of Diverse Libraries Using Quantitative High-Throughput Screening; Potency, µM (highest dose often 96.7 µM), hits mostly inhibitors; hit rate 4.3% among 94,000; NIH 3T3 viability, CellTiter-Glo ATP luminescence, 48-72 h; AID 1345082, 2018; note: nearly all actives have a fitted effect of over 55% in size
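Luminescent ATP readout (CellTiter-Glo, 10 min RT) after 48 or 72 hr compound exposure of NIH 3T3 cells seeded at 400 cells/well in 1536-well format; quantitative HTS.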
Numbers stand for hits; - = inactive; ? = inconclusive; . = not tested or not shown; ! = not active in a repeat. Hits are enriched below; roughly 10% of the tested compounds scored in any of these assays. Unless noted, calls come from the whole dose curve; as a rule, active = well fitted curve in the direction sought with a large enough effect; inconclusive = small, poorly fitted or top-dose-only effect, or another doubt; inactive = no such curve, though single readings can be large; an effect the other way counts as inactive or inconclusive.

SMILES	HEK293 tox	FLuc inh	hNpr1 antagonist	GPT2 inh	3T3 cytotox
Cc1ccc(NC(=O)Cn2c(C)cc3nc4n(c(=O)c32)CCCCC4)cc1Cl	28.2µM	-	-	-	39.8µM
CC1Oc2ccc(NC(=O)c3cccc(F)c3)cc2CN(Cc2ccc3c(c2)OCO3)C1=O (centres undefined)	39.8µM	-	-	-	?
Cc1ccccc1C(=O)N1CCC(c2nn(-c3ccc(Cl)cc3)c(=O)[nH]2)CC1	?	-	-	-	?
CCN1C(=O)Cc2cc(C(=O)NCc3c(C)cc(C)cc3C)ccc21	40µM	-	-	-	?
O=C(NC1CCCC1)c1cc(-c2cccc(C(F)(F)F)c2)c2cccn2n1	40µM	.	.	-	?
CCn1cc(S(=O)(=O)N2CCC[C@H](n3c(=O)n(CC4CC4)c4cccnc43)C2)cn1	40µM	-	-	-	-
COc1ccc(S(=O)(=O)N2CCC(C3CCN(C(C)=O)CC3)C2)cc1 (centres undefined)	-	-	-	-	-
COc1ccc(OCC2CN(CCc3ccccc3)S(=O)(=O)c3cccnc3O2)cc1 (centres undefined)	?	.	.	-	?
Cc1cc(=O)n(CC(=O)Nc2cc(Cl)ccc2C)c(N(C)Cc2ccccc2)n1	25µM	-	-	-	?
O=C(CCCc1ccccc1)N1CCCCCC1c1nc(C2CC2)no1 (centres undefined)	50µM	-	-	-	?
O=C1c2cc(N3CCOCC3)nc(-c3ccc(F)cc3)c2CN1CC1CC1	100µM	-	-	-	?
O=C(Cc1ccc(O)cc1)N1CC(CNc2ccccc2)C2(C1)CN(c1ccccc1)C2 (centres undefined)	50µM	-	-	-	32µM
COc1ccc(Nc2cnc3ccc(-c4ccc(OC)c(OC)c4)nn23)cn1	63.1µM	?	-	?	31.6µM
O=C(c1ccsc1)N1CCCn2cc(-c3ccccc3)nc21	?	40µM	-	-	-
O=C(Nc1cnc(-c2cccnc2)nc1)C1CCCC1	-	32µM	-	-	-
COC(=O)CNC(=O)C1CCCN1c1nccc(Nc2ccc(C)cc2)n1 (centres undefined)	?	.	.	-	?
Cc1ccc(CN2C(=O)COC[C@H]2C(=O)Nc2ccc(C)c(F)c2)cc1	-	-	-	-	?
O=C(c1ccccc1F)N1CCN(c2nccc(Nc3ccccc3F)n2)CC1	35µM	.	.	-	?
COc1cccc(-c2cc3c(ccn3Cc3cccnc3)c(C3=CCOCC3)n2)c1OC	100µM	-	-	?	70.8µM
COC(=O)[C@@H]1Cc2c([nH]c3ccccc23)[C@H]2C[C@@H](NCCN3CCOCC3)C[C@@H](c3ccc(C(F)(F)F)cc3)N21	7.94µM	-	?	-	14.1µM
CCN1CCN(CCNC(=O)c2cc(-c3ccc(Cl)cc3)cn2CC)CC1	28µM	-	-	-	20µM
Cc1cccc(-c2cccc(CN3CCCC(C(=O)NCC4CC4)C3)c2)c1 (centres undefined)	?	.	.	-	?
c1ccc(CCN2CCNc3cc(N4CCN(c5ccccn5)CC4)ncc3C2)cc1	50µM	-	-	-	28µM
Cc1cccc(-c2noc([C@@H]3Cc4nc[nH]c4CN3C(=O)Nc3cccc(C#N)c3)n2)c1	89µM	35µM	-	-	63µM
CN1CCN(C2CCC(n3cc(-c4ccc(Oc5ccccc5)cc4)c4c(N)ncnc43)CC2)CC1 (centres undefined)	.	.	.	-	.
SMILES	HEK293 tox	FLuc inh	hNpr1 antagonist	GPT2 inh	3T3 cytotox
Cc1ccccc1N(C)C1CN(Cc2ccc(F)cc2)C1	?	.	.	-	-
COc1ccccc1N1CCCc2ncc(C(=O)N3CCC[C@@H]3c3ccc(F)cc3)cc21	?	-	-	-	89.1µM
CCOc1ccc(NC(=O)c2ccc3c(c2)N(CC)C2CCCCCN2C3=O)cc1 (centres undefined)	?	-	-	-	?
Cc1noc(C)c1CC(=O)N1CCCC2(C1)Nc1cccnc1NC2=NCc1ccccc1 (centres undefined)	-	-	-	-	-
O=C(c1ccn[nH]1)N1C[C@@H](COCC2CC2)[C@H](c2ccncc2)C1	-	-	-	-	-
Cn1cnnc1CC1CCN(C(=O)C2CCCC2)C1 (centres undefined)	-	-	-	-	-
O=C(c1ccoc1)N1CCN(c2cc(-c3cccs3)[nH]n2)CC1	-	-	-	-	-

Bioassay records as filed in PubChem BioAssay.
